According to PubChem BioAssay (NCATS):
Results filed as inconclusive are left out. More than one record can exist for a structure, and the calls need not agree. Calls of active or inactive are those of the source. Unless noted, calls come from the whole dose curve; as a rule, active = well fitted curve in the direction sought with a large enough effect; inconclusive = small, poorly fitted or top-dose-only effect, or another doubt; inactive = no such curve, though single readings can be large; an effect the other way counts as inactive or inconclusive. Residues, ends and D or L forms follow the SMILES beside them. *: point of attachment. Cbz = O=C(OCc1ccccc1)*

Key:
[1] = biological target: Beta-2 adrenergic receptor (Homo sapiens) (UniProt P07550); experiment: qHTS validation assay of beta-arrestin-biased ligands of beta2-adrenergic receptor (AID 485366); note: 0% is about no effect
Chain of Beta-2 adrenergic receptor (Homo sapiens) (P07550 whole entry, looked up): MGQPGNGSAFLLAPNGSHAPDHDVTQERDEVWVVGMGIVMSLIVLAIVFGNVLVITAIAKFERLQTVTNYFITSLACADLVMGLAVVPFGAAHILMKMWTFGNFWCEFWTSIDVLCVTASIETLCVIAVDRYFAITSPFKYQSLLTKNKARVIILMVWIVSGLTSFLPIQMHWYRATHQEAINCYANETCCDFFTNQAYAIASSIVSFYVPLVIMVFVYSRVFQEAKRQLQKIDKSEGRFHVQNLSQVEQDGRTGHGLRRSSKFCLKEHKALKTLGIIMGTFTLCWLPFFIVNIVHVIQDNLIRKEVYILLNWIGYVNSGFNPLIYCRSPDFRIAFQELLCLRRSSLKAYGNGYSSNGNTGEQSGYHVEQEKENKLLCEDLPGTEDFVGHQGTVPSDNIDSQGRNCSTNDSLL
How it was run: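 Screening used a titration range of up to 46 microM in a beta-arrestin recruitment Tango luciferase assay. Cells in 1% FBS medium were treated 18 hr at 37 degrees C, and luminescence was normalized to %Activity.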

[2] = biological target: ATP-dependent 6-phosphofructokinase (Trypanosoma brucei brucei) (UniProt O15648); experiment: qHTS Validation Assay to Find Inhibitors of T. brucei phosphofructokinase (AID 485368)
Chain of ATP-dependent 6-phosphofructokinase (Trypanosoma brucei brucei) (O15648 whole entry, looked up): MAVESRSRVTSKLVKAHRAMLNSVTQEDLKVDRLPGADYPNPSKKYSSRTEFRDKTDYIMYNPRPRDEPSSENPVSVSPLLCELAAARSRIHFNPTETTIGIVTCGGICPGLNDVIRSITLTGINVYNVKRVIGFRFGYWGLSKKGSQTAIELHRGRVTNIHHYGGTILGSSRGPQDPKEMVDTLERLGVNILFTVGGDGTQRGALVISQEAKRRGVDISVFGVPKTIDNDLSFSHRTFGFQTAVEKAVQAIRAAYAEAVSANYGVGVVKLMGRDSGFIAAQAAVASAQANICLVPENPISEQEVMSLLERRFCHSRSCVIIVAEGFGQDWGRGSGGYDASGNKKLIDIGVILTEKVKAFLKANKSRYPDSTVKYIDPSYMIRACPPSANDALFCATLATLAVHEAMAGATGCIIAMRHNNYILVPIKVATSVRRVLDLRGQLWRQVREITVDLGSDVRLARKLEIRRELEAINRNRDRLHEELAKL
How it was run: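 PFK-generated ADP was measured after 45 min at room temperature using ADP-Glo. The reaction contained 0.5 mM F6P and 0.1 mM ATP.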

[3] = Quantitative high throughput screen for delayed death inhibitors of the malarial parasite plastid, 96 hour incubation (AID 488745); note: nearly all actives have a fitted effect of over 70% in size; note: potency is the fitted concentration of half-maximal effect
How it was run: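 Luciferase-expressing P. falciparum, infected RBCs 2% Hct/0.1% parasitemia (final); 96 h cpd exposure, 37 C, 5% CO2; RPMI 1640 + 0.5% Albumax, bicarbonate, gentamycin. Readout: luminescence loss = growth inhibition.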

[4] = Quantitative high throughput screen for delayed death inhibitors of the malarial parasite plastid, 48 hour incubation (AID 488752); note: nearly all actives have a fitted effect of over 65% in size; note: potency is the fitted concentration of half-maximal effect
How it was run: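 Luciferase-expressing P. falciparum in RBCs, 2% Hct, 0.1% parasitemia final; RPMI 1640 + 0.5% Albumax; 48 h, 37 C, 5% CO2; luminescence readout, signal drop = growth inhibition.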

[5] = biological target: Thioredoxin reductase 1, cytoplasmic (Rattus norvegicus) (UniProt O89049); experiment: qHTS Assay for Substrates of Mammalian Selenoprotein Thioredoxin Reductase 1 (TrxR1) (AID 488772);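 note: series mostly up to about 57 µM; 0% is about no effect; a drop in NADPH fluorescence below the no-compound background marks a TrxR1 substrate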
Chain of Thioredoxin reductase 1, cytoplasmic (Rattus norvegicus) (O89049 whole entry, looked up): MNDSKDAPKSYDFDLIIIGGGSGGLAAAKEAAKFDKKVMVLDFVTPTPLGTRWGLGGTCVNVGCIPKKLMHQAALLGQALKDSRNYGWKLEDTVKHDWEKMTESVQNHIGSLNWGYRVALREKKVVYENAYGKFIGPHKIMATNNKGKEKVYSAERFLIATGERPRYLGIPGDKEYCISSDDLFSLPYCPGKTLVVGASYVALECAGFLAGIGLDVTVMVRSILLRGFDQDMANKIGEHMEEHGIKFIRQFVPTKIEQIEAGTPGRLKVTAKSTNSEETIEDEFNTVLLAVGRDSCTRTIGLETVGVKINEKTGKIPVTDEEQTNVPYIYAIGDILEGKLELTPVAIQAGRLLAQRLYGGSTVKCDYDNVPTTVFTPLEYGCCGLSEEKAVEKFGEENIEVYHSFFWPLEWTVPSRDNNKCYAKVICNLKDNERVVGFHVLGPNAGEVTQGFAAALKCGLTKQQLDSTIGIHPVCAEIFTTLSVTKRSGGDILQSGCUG
How it was run: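 In this dual-purpose format, potential substrates are identified from the first fluorescence read after selenite addition, not from the 8-minute delta. Rat enzyme is preincubated with NADPH and then with compound at ~22 deg C.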

[6] = biological target: Thioredoxin reductase 1, cytoplasmic (Rattus norvegicus) (UniProt O89049); experiment: qHTS Assay for Inhibitors of Mammalian Selenoprotein Thioredoxin Reductase 1 (TrxR1) (AID 488773); settings: Potency: inhibition;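 note: drop in NADPH fluorescence over an 8 min run after selenite addition; series mostly up to about 57 µM; % is set by controls: 0 for no effect and ±100 for the full control effect; nearly all actives have a fitted effect of over 40% in size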
How it was run: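 Inhibition is scored from the loss of NADPH fluorescence between first and last reads of an 8-min kinetic run. Selenite (400 uM) was the substrate, added after 15 min compound preincubation at room temperature.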

[7] = biological target: Flap endonuclease 1 (Homo sapiens) (UniProt P39748); experiment: qHTS Validation Assay for the Inhibitors of Human Flap endonuclease 1 (FEN1) (AID 488816); note: % is set by controls: 0 for no effect and ±100 for the full control effect
How it was run: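 Steps: add FEN1 (10 nM reagent) or buffer only; pin compounds; hold 15 min at room temperature; start with substrate, 50 nM final; read at 0 and 15 min; correct, normalize and fit a four-parameter Hill curve.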

[8] = biological target: M-phase phosphoprotein 8 (Homo sapiens) (UniProt Q99549); experiment: qHTS Validation Assay for Inhibitors for MPP8 Chromodomain Interactions with Methylated Histone Tails (AID 488949); note: nearly all actives have a fitted effect of over 55% in size; note: potency is the fitted concentration of half-maximal effect
How it was run: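 Chemiluminescent proximity assay: histidine-tag capture via nickel acceptor beads, biotin peptide via streptavidin donor beads. Protein and peptide each at 50 nM, pH 7.4, with 30 min incubations at room temperature for complex formation, compound exposure and bead binding.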

[9] = biological target: Chromobox protein homolog 1 (Homo sapiens) (UniProt P83916); experiment: qHTS Validation Assay for Inhibitors of HP1-beta Chromodomain Interactions with Methylated Histone Tails (AID 488953); note: nearly all actives have a fitted effect of over 50% in size; note: potency is the fitted concentration of half-maximal effect
Chain of Chromobox protein homolog 1 (Homo sapiens) (P83916 whole entry, looked up): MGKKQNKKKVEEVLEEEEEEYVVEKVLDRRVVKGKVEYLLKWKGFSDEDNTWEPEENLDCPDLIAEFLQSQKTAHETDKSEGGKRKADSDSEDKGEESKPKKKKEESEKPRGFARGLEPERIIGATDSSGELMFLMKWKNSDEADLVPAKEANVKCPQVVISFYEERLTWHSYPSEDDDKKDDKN
How it was run: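 AlphaScreen proximity readout: streptavidin donor and Ni-chelate acceptor beads, 10 ug/mL final, 30 min dark, RT. Complex of 50 nM HP1-beta and 50 nM b-H3(1-18)K9me3 formed 30 min, then compound-treated 30 min; PBS pH 7.4/0.01% Tween-20.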

[10] = biological target: Methanococcus maripaludis chaperonin (MmCpn) (UniProt Q6LX38); experiment: High-Throughput Screening for Modulators of Cytosolic Chaperonin Activity: MmCpn Primary Screen (AID 488978); note: 0% is about no effect
How it was run: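 HTRF readout (320 nm excitation, 590/665 nm emission) of ADP generated by 50 nM MmCpn hydrolysing 30 uM ATP during 10 min at 37C; compound preincubated 5 min RT.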

[11] = biological target: Transient receptor potential cation channel subfamily V member 1 (Homo sapiens) (UniProt Q8NER1); experiment: HTS Assay for Compounds that Act as Enhancers of the Vanilloid Receptor 1 (AID 488979); note: 0% is about no effect
How it was run: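 TRPV1-expressing cells loaded with Fluo-8 calcium dye; compounds added and calcium influx read kinetically for 3 min (agonist phase), then capsaicin at EC20 added and read 2 min more for enhancement. Fluorescence ex 480/em 520 nm.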

[12] = biological target: Thyrotropin receptor (Homo sapiens) (UniProt P16473); experiment: qHTS Assay for Antagonists of the Thyroid Stimulating Hormone Receptor (AID 488980); note: series mostly up to about 58 µM; 0% is about no effect
Chain of Thyrotropin receptor (Homo sapiens) (P16473 whole entry, looked up): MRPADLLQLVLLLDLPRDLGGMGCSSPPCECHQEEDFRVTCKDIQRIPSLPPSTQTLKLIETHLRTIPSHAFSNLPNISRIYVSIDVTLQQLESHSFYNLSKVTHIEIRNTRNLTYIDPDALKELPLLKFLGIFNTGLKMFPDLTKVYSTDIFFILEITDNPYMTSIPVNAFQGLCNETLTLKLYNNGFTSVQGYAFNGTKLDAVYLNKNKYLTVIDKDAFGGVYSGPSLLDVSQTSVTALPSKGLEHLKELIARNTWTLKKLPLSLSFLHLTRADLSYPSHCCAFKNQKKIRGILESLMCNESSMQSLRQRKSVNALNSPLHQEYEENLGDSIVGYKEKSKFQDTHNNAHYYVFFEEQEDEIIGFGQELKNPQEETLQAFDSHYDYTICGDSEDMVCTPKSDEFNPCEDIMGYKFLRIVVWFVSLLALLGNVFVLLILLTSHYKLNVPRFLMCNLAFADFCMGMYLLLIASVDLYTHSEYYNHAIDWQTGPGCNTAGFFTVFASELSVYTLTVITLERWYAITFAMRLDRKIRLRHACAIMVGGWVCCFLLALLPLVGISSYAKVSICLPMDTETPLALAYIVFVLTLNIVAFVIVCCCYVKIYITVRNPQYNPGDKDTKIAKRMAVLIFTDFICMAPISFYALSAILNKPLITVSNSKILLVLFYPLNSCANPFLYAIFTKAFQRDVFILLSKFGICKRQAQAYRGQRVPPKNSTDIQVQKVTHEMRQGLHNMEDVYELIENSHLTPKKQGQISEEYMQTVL
How it was run: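 Inhibition of TSH-stimulated cAMP accumulation was quantified by homogeneous time-resolved FRET in TSHR-transfected HEK293 cells. Agonist: TSH, 4 nM final (EC80).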

[13] = biological target: D(1A) dopamine receptor (Homo sapiens) (UniProt P21728); experiment: HTS Assay for Allosteric Agonists of the Human D1 Dopamine Receptor: Primary Screen for Agonists (AID 488981); note: 0% is about no effect
Chain of D(1A) dopamine receptor (Homo sapiens) (P21728 whole entry, looked up): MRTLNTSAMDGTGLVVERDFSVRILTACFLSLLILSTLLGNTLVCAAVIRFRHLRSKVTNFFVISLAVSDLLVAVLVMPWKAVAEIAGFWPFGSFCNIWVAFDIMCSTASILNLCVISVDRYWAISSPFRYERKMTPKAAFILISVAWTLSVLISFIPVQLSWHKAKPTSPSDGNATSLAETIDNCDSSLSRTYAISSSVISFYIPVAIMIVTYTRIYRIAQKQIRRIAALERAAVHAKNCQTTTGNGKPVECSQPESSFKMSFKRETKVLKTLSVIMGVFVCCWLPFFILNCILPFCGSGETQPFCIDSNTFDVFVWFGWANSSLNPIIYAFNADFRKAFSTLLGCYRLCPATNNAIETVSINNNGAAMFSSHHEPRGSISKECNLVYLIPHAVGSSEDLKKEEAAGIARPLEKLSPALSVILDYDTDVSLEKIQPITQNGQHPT
How it was run: (§1)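 Tetracycline-induced HEK293 T-REx cells force-coupled to calcium signalling were incubated overnight at 30 C and dye-loaded at room temperature. Calcium flux over 180 s after compound addition flagged agonists; a further 180 s read after EC20 dopamine flagged potentiators.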

[14] = biological target: D(1A) dopamine receptor (Homo sapiens) (UniProt P21728); experiment: HTS Assay for Allosteric Agonists of the Human D1 Dopamine Receptor: Primary Screen for Potentiators (AID 488982); note: potency is the fitted concentration of half-maximal effect
How it was run: as §1

[15] = biological target: D(1A) dopamine receptor (Homo sapiens) (UniProt P21728); experiment: HTS Assay for Allosteric Agonists of the Human D1 Dopamine Receptor: Primary Screen for Antagonists (AID 488983);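 note: calcium flux response to an EC80 dopamine challenge measured with no-wash dye; nearly all actives have a fitted effect of over 65% in size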; note: potency is the fitted concentration of half-maximal effect
How it was run: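 Calcium flux readout, no-wash dye, inducible HEK293 T-REx D1 line (force-coupled). Compound added after 10 s baseline, 180 s kinetic read; then dopamine at EC80, further 180 s read.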

[16] = Validation screen for small molecules that induce genotoxicity in human embryonic kidney (HEK293T) cells expressing luciferase-tagged ELG1 (AID 493106); note: 0% is about no effect
How it was run: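 qHTS format; 2,000 HEK293T ELG1-luc cells/well; 23 nL compound via pin tool; 16 hr, 37 °C/5% CO2; ONE-Glo, 30 min RT; luminescence read.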

[17] = biological target: ATPase family AAA domain-containing protein 5 (Homo sapiens) (UniProt Q96QE3); experiment: Validation screen for small molecules that inhibit ELG1-dependent DNA repair in human embryonic kidney (HEK293T) cells expressing luciferase-tagged ELG1 (AID 493107);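 note: cells co-treated with the DNA-damaging agent 5-fluorouridine alongside compound; series mostly up to about 46 µM; % is set by controls: 0 for no effect and ±100 for the full control effect; inhibitors lower the ELG1-luciferase luminescence signal; nearly all actives have a fitted effect of over 70% in size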
Chain of ATPase family AAA domain-containing protein 5 (Homo sapiens) (Q96QE3 whole entry, looked up, the tested form may be a part): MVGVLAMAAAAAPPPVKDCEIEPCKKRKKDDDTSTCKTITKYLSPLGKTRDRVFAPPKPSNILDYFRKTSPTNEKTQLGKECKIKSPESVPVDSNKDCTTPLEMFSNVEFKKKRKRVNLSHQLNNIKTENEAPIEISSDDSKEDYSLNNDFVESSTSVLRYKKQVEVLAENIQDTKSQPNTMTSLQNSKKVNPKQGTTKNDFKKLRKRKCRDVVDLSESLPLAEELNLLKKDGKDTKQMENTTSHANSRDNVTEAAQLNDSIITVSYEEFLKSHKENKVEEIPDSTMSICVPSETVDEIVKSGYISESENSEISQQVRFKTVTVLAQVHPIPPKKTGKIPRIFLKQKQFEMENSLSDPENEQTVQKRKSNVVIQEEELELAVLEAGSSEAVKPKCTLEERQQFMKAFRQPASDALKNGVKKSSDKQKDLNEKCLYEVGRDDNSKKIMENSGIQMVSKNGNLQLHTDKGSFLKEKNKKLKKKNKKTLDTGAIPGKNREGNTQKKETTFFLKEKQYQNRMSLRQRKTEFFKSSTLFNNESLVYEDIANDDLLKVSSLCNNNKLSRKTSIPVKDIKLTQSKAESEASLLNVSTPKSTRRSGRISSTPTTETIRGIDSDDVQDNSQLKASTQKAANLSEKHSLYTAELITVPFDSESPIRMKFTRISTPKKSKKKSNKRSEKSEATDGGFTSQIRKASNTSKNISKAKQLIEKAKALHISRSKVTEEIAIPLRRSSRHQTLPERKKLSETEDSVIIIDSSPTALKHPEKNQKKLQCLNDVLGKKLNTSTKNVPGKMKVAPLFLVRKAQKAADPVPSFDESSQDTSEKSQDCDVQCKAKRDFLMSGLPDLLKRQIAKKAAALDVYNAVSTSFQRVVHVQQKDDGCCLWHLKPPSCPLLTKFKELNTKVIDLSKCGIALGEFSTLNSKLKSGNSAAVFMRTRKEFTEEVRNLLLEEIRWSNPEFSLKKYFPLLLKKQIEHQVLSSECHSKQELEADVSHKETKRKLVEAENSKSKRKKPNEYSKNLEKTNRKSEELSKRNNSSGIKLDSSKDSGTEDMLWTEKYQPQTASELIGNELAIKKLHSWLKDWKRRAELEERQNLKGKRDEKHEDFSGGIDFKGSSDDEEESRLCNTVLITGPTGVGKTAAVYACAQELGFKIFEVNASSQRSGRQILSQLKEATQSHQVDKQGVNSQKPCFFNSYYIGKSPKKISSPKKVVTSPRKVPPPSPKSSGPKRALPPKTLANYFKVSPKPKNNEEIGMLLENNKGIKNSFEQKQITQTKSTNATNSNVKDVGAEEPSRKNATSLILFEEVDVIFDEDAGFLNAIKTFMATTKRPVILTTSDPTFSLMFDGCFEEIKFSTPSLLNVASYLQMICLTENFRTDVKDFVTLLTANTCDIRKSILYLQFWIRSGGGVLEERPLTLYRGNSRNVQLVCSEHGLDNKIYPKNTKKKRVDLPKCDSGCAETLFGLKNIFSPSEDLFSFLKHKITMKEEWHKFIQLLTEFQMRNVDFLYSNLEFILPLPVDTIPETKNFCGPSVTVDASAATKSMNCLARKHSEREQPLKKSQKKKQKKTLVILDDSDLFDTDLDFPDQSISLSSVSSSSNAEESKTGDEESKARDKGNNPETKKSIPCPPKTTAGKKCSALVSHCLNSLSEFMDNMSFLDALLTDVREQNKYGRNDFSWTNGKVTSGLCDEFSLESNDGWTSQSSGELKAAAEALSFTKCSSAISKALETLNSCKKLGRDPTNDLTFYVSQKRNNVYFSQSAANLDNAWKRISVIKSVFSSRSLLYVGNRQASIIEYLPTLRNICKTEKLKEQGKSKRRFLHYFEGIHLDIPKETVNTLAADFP
How it was run: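 ELG1-luciferase HEK293T reporter; 5-fluorouridine + compound/DMSO, 16 hr, 37 °C, 5% CO2; ONE-Glo 30 min RT; luminescence read, qHTS format.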

[18] = biological target: Thyrotropin-releasing hormone receptor (Homo sapiens) (UniProt P34981); experiment: qHTS for Small Molecule Agonists and Allosteric Enhancers of Human TRH Receptor: Validation Screen for Agonists (AID 493127;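 active = calcium activation more than 3 SD above the typical response in the agonist read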;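 note: intracellular calcium rise by fluo-8 fluorescence before TRH EC20 addition; 0% is about no effect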); settings: TRH receptor agonist cell assay; at 2 µM; stronger effect = higher value
Chain of Thyrotropin-releasing hormone receptor (Homo sapiens) (P34981 whole entry, looked up): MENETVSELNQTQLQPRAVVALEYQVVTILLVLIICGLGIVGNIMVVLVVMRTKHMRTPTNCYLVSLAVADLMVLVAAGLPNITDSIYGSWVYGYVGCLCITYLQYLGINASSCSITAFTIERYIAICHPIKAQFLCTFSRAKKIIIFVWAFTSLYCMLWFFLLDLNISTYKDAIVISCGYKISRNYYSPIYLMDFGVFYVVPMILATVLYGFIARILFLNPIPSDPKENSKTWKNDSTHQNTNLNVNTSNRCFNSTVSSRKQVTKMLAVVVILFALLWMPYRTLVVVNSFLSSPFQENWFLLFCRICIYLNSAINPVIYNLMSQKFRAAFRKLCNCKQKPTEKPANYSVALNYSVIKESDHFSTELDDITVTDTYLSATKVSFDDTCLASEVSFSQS
How it was run: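 Read-out: intracellular calcium release measured kinetically by FDSS (fluo-8, ex 480/em 530 nm), 1 reading/s after a 10-cycle baseline. TRHR cells, 2000/well, cultured 18 h at 33.5C, dye-loaded at room temp. Compound-evoked positive calcium signal flags agonists.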

C#CC(N)CCC(=O)O (configuration not stated)
inactive: outcome [1] | Potency [2] | Potency [3] | Potency [4] | outcome [5] | Potency [6] | Potency [7] | Potency [8] | Potency [9] | outcome [10] | outcome [11] | outcome [12] | Potency [13] | Potency [14] | Potency [15] | Potency [16] | Potency [17] | activation [18] 0.625%

NC1C=CC=C(C(=O)O)C1 (configuration not stated)
inactive: outcome [1] | Potency [2] | Potency [3] | Potency [4] | outcome [5] | Potency [6] | Potency [7] | Potency [8] | Potency [9] | outcome [10] | outcome [11] | outcome [12] | Potency [13] | Potency [14] | Potency [15] | Potency [17] | activation [18] -0.125%

CC(C)[C@H](NC(=O)OCc1ccccc1)C(=O)N[C@H](C=O)Cc1ccccc1 (Cbz-Val-Phe-aldehyde)
inactive: outcome [1] | Potency [2] | outcome [5] | Potency [6] | Potency [7] | Potency [8] | Potency [9] | outcome [10] | outcome [11] | outcome [12] | Potency [15] | Potency [16] | Potency [17] | activation [18] 0.25%
active: Potency [3] 2330 nM | Potency [4] 2940 nM | Potency [14] 2060 nM

NC/C=C\C(=O)O
inactive: outcome [1] | Potency [2] | Potency [3] | Potency [4] | outcome [5] | Potency [6] | Potency [7] | Potency [8] | Potency [9] | outcome [10] | outcome [11] | outcome [12] | Potency [13] | Potency [14] | Potency [15] | Potency [16] | Potency [17] | activation [18] 0.75%

O[Si](CCCN1CCCCC1)(c1ccc(F)cc1)C1CCCCC1 (configuration not stated)
active: Potency [3] 117 nM | Potency [4] 117 nM
inactive: outcome [1] | Potency [2] | outcome [5] | Potency [6] | Potency [7] | Potency [9] | outcome [10] | outcome [12] | Potency [14] | Potency [15] | Potency [16] | Potency [17] | activation [18] 5.12%

CC1CCN=C(N)S1 (configuration not stated)
inactive: outcome [1] | Potency [2] | Potency [3] | Potency [4] | outcome [5] | Potency [6] | Potency [7] | Potency [8] | Potency [9] | outcome [10] | outcome [11] | outcome [12] | Potency [13] | Potency [15] | Potency [16] | Potency [17] | activation [18] -2.88%

COC(=O)C(C)(N)Cc1ccc(O)cc1 (configuration not stated)
inactive: outcome [1] | Potency [2] | Potency [3] | Potency [4] | outcome [5] | Potency [6] | Potency [7] | Potency [8] | outcome [10] | outcome [11] | outcome [12] | Potency [13] | Potency [14] | Potency [15] | Potency [16] | Potency [17] | activation [18] 0.125%

NC1(C(=O)O)CCCCC1
inactive: outcome [1] | Potency [2] | Potency [3] | Potency [4] | outcome [5] | Potency [6] | Potency [7] | Potency [8] | outcome [10] | outcome [11] | outcome [12] | Potency [13] | Potency [14] | Potency [15] | Potency [16] | Potency [17] | activation [18] 0.5%

N[C@@H](Cc1ccc(O)c(I)c1)C(=O)O
inactive: outcome [1] | Potency [2] | Potency [3] | Potency [4] | outcome [5] | Potency [6] | Potency [7] | Potency [8] | Potency [9] | outcome [10] | outcome [11] | outcome [12] | Potency [13] | Potency [14] | Potency [15] | Potency [16] | Potency [17] | activation [18] 1.19%

COc1ccccc1N1CCN(CCCCN2C(=O)c3ccccc3C2=O)CC1
inactive: outcome [1] | Potency [2] | Potency [3] | Potency [4] | outcome [5] | Potency [6] | Potency [7] | Potency [8] | Potency [9] | outcome [10] | outcome [11] | outcome [12] | Potency [13] | Potency [14] | Potency [16] | Potency [17] | activation [18] -3.44%
active: Potency [15] 10000 nM

CC(=O)/C(C)=N/O
inactive: outcome [1] | Potency [2] | Potency [3] | Potency [4] | outcome [5] | Potency [6] | Potency [7] | Potency [8] | outcome [10] | outcome [11] | outcome [12] | Potency [13] | Potency [14] | Potency [15] | Potency [16] | activation [18] 0.0625%

COc1cc(CNC(=O)CCCCCCC(C)C)ccc1O
inactive: outcome [1] | Potency [2] | Potency [3] | Potency [4] | outcome [5] | Potency [6] | Potency [7] | Potency [8] | Potency [9] | outcome [10] | outcome [12] | Potency [13] | Potency [14] | Potency [15] | Potency [16] | Potency [17] | activation [18] -5.38%

COC(=O)[C@H](NC(=O)c1cc(-c2ccccc2)nc2ccccc12)c1ccccc1
inactive: outcome [1] | Potency [2] | Potency [3] | Potency [4] | outcome [5] | Potency [6] | Potency [7] | Potency [8] | Potency [9] | outcome [10] | outcome [11] | outcome [12] | Potency [13] | Potency [14] | Potency [15] | Potency [16] | activation [18] -5.81%

COc1ccccc1N1CCN(CCCCNC(=O)c2ccc3ccccc3c2)CC1
active: Potency [3] 2940 nM | Potency [4] 4650 nM | Potency [15] 8910 nM
inactive: outcome [1] | Potency [2] | outcome [5] | Potency [6] | Potency [7] | Potency [8] | outcome [10] | outcome [11] | outcome [12] | Potency [13] | Potency [14] | Potency [16] | Potency [17] | activation [18] 3%

CCCCCCCCCCCCCCSCC(=O)O
active: Potency [9] 50100 nM
31.6 µM (active) and inactive: Potency [8]
inactive: outcome [1] | Potency [2] | Potency [3] | Potency [4] | outcome [5] | Potency [6] | Potency [7] | outcome [10] | outcome [11] | outcome [12] | Potency [13] | Potency [14] | Potency [15] | Potency [16] | Potency [17] | activation [18] 0.688%
